The values below come from PubChem BioAssay (NCATS).

Records with an inconclusive call do not appear. A call without a number means that no potency is given here. Activity calls are given as the source filed them. The call rests on the fitted dose curve; in most records, active means well fitted inhibition curve with a large enough effect; inconclusive means small, poorly fitted or top-dose-only effect; inactive means no such curve, though single readings can be large or run the other way.
Potency means the concentration at half of the fitted maximal effect.

The test can be described thus: qHTS Screen of the MIPE 4.0 Collection Against Ewings Sarcoma (EW8) (AID 1259255). Further: nearly all actives have a fitted effect of over 35% in size. Conditions: EW8 Ewing sarcoma viability, CellTiter-Glo, 48 h; series mostly up to 45.8 µM. The source says: There is a large unmet medical need for treatments for Ewing sarcoma, a pediatric sarcoma. We sought to identify compounds that inhibited Ewing sarcoma cells in vitro with the goal to then test promising drugs in two drug combinations in vitro to look for synergistic drug combinations. Promising combinations would then proceed to additional validation, including in vivo testing.
Using the NCATS developed oncology compound library called the Mechanism of Interrogation Plate (MIPE), four Ewing sarcoma cell lines were evaluated (TC32, TC71, RDES, EW8). Compounds, in a 12-point titration series, were incubated with cells for 48 hours and the read out was cell viability (CellTiter-Glo from Promega). These initial experiments were used to select appropriate concentrations of each single agent for subsequent two-drug matrix combinations such that the concentrations in the matrices would span both activity and non-activity.
Cells, in the log phase of growth, were seeded in 5 uL of RPMI plus 5% FBS, […] L-glutamine, 100 U/ml penicillin and 100 ug/ml streptomycin into 1536-well solid-bottom white tissue culture treated Greiner Bio One Plates (789173-F) using a MultiDrop Combi (Thermofisher Scientific) dispenser and a small sterile cassette. One column was media alone to be used as a :"no cells" control. The plates were then covered with sterilized stainless steel gasketed lids from Kalypsys. After allowing cells to attach for 4 hours, 23 nL of test compound or control (negative control DMSO and positive control 9.2 uM Bortezomib-final) were added from a 1536-well polypropylene compound source plate to each well using a 1536 head pin tool from Kalypsys. Cells were then incubated for 48 hours at 37C, 95% relative humidity and 5% CO2. After 48 hours, plates were removed from the incubator and 3 uL of CellTiter-Glo (Promega) was added using an Aurora Flying Reagent Dispenser Bioraptor. Plates were incubated at room temperature for 10 minutes prior to reading the luminescence on the Viewlux (PerkinElmer). The relative luciferase units are used to calculate the percent activity using the activity of DMSO in the cells and no cells columns for normalization of no inhibition and full inhibition respectively.
(In general: Quantitative high-throughput screening tests each substance at several concentrations.)
For `O=C(Nc1ccc([N+](=O)[O-])cc1Cl)c1cc(Cl)ccc1O`, the Potency was 16.6 µM (active). With `CN(C)C(=N)N=C(N)N`, the Potency result was “inactive”. For `CC[N+](CC)(CC)CCOc1cccc(OCC[N+](CC)(CC)CC)c1OCC[N+](CC)(CC)CC`, the Potency entry was “inactive”. The value for `CC1(CN2CCC(n3c(=O)[nH]c4ccccc43)CC2)OCc2ccccc2-n2cccc21` (stereo not given) was 14.8 µM (active); that for `CCC1(C)CC(=O)NC1=O` (stereo not given) was “inactive”; that for `CC(COc1ccccc1)N(CCCl)Cc1ccccc1` (stereo not given) was “inactive”. `CC1(C)O[C@H]2CC(=O)OC[C@]23[C@H]2CC[C@@]4(C)[C@H](c5ccoc5)OC(=O)[C@H]5O[C@]54[C@]2(C)C(=O)C[C@@H]13`: the Potency entry was “inactive”. On to `Cc1ccc(-c2cc(C(F)(F)F)nn2-c2ccc(S(N)(=O)=O)cc2)cc1`, for which the Potency was 20.9 µM (active). Take `COc1ccc2[nH]cc(CCNC(C)=O)c2c1`: the Potency is 2.96 µM (active). On to `CC(C)(Oc1ccc(C2CC2(Cl)Cl)cc1)C(=O)O` (stereo not given), for which the Potency was 7.62 µM (active).

With `Cn1cnc2c1c(=O)[nH]c(=O)n2C`, the Potency was 23.5 µM (active). The value for `O=C1c2c(O)ccc(O)c2C(=O)c2c(NCCNCCO)ccc(NCCNCCO)c21` was 0.059 µM (active); that for `COc1ccccc1N1CCN(CC(O)COc2cccc3ccccc23)CC1` (stereo not given) was “inactive”. The value for `Clc1ccc2c(c1)C(N1CCNCC1)=Nc1ccccc1O2` was 16.6 µM (active); that for `O=c1c(-c2ccc(O)cc2)coc2cc(O)cc(O)c12` was “inactive”. On to `Cc1cn([C@H]2C=C[C@@H](CO)O2)c(=O)[nH]c1=O`, for which the Potency entry is “inactive”. As to `CN(C)C(=O)C(CCN1CCC(O)(c2ccc(Cl)cc2)CC1)(c1ccccc1)c1ccccc1`, the Potency is 16.6 µM (active). The value for `CCN1CCCC1CNC(=O)c1cc(S(=O)(=O)CC)c(N)cc1OC` (stereo not given) was 20.9 µM (active); that for `CS(=O)(=O)Nc1ccc([N+](=O)[O-])cc1Oc1ccccc1` was 16.6 µM (active).

As for `COc1cc2nc(N3CCN(C(=O)c4ccco4)CC3)nc(N)c2cc1OC`, the Potency was 18.7 µM (active). For `N[C@@H](Cc1c[nH]c2ccc(O)cc12)C(=O)O`, the Potency entry was “inactive”.

Turning to `NCCc1cnc[nH]1`, the Potency result was “inactive”. The value for `CC(C)Cc1ccc(C(C)C(=O)O)cc1` (stereo not given) was “inactive”; that for `O=c1c(O)c(-c2ccc(O)c(O)c2)oc2cc(O)cc(O)c12` was 13.2 µM (active).

In the case of `O=C(C1CCCCC1)N1CC(=O)N2CCc3ccccc3C2C1` (stereo not given), the Potency result was “inactive”. On to `CN(C)CCCN1c2ccccc2CCc2ccc(Cl)cc21`, for which the Potency is 2.96 µM (active). Regarding `Cc1ccc(C(=O)Nc2ccc(S(=O)(=O)O)c3cc(S(=O)(=O)O)cc(S(=O)(=O)O)c23)cc1NC(=O)c1cccc(NC(=O)Nc2cccc(C(=O)Nc3cc(C(=O)Nc4ccc(S(=O)(=O)O)c5cc(S(=O)(=O)O)cc(S(=O)(=O)O)c45)ccc3C)c2)c1`, the Potency entry is “inactive”. The same measure for `Cn1c(=O)c2c(ncn2C)n(C)c1=O`: “inactive”. On to `CCC1(c2ccccc2)C(=O)NCNC1=O`, for which the Potency was 18.7 µM (active). Regarding `COc1ccccc1OCC(O)CN1CCN(CC(=O)Nc2c(C)cccc2C)CC1` (stereo not given), the Potency entry was “inactive”. Take `CC1COc2c(N3CCN(C)CC3)c(F)cc3c(=O)c(C(=O)O)cn1c23` (stereo not given): the Potency entry was “inactive”. The value for `CNCCCC12CCC(c3ccccc31)c1ccccc12` was 18.7 µM (active); that for `O=C1Cc2cc(CCN3CCN(c4nsc5ccccc45)CC3)c(Cl)cc2N1` was 23.5 µM (active); that for `COc1nc(C)nc(Cl)c1NC1=NCCN1` was “inactive”.

With `CN(C)CCC=C1c2ccccc2C=Cc2ccccc21`, the Potency was 16.6 µM (active). For the compound `NS(=O)(=O)c1cc2c(cc1Cl)NCNS2(=O)=O`, the Potency result is “inactive”. For `CCc1cccc2c3c([nH]c12)C(CC)(CC(=O)O)OCC3` (stereo not given), the Potency result is “inactive”. For the compound `CC#C[C@]1(O)CC[C@H]2[C@@H]3CCC4=CC(=O)CCC4=C3[C@@H](c3ccc(N(C)C)cc3)C[C@@]21C`, the Potency was 0.418 µM (active). The value for `C[C@@H]1CC(=O)NN=C1c1ccc(NN=C(C#N)C#N)cc1` was 20.9 µM (active); that for `COc1cc2c(c(OC)c1OC)-c1ccc(OC)c(=O)cc1[C@@H](NC(C)=O)CC2` was “inactive”.
